Compound activity deposited in PubChem by National Center for Advancing Translational Sciences (NCATS).
An excerpt weighted towards active compounds, which were near 3.2% of everything screened.
Marburg entry inh: Marburg virus entry inhibition; 300,000 compounds, 1.8% hits; Potency, µM (highest dose often 37.8 µM), inactives show top-dose activity change, negative = inhibition, most hits filed as inhibitors; Marburg virus pseudotyped entry inhibition, cell reporter; calls by dose curve; tested in HEK293 cells; note: potency is the fitted concentration of half-maximal effect; % is set by controls: 0 for no effect and ±100 for the full control effect
VACV mCherry inh: inhibitors of vaccinia virus infection (mCherry reporter signal) | Vaccinia virus mCherry reporter infection, fluorescence | Potency, µM (highest dose often 36.5 µM), for the others: top-dose activity change, negative = inhibition, most hits filed as inhibitors | 310,000 compounds, 0.63% hits; calls by dose curve; tested in A549 cells; note: potency is the fitted concentration of half-maximal effect; % is set by controls: 0 for no effect and ±100 for the full control effect; nearly all actives have a fitted effect of over 35% in size
FMDV inh: antivirals against foot and mouth disease virus; FMDV antiviral cell-based qHTS; Potency, µM (titrated, usually from 57.9 µM), for inactives: at the top dose activity change, negative = inhibition, most hits filed as inhibitors; 410,000 compounds, 1.2% hits; AID 1159524; calls by dose curve; tested in HEK293T cells; note: read-out not given here; potency is the fitted concentration of half-maximal effect; % is set by controls: 0 for no effect and ±100 for the full control effect; nearly all actives have a fitted effect of over 45% in size
Vaccinia Venus: vaccinia inhibition (Venus reporter). Potency, µM (highest dose often 36.5 µM), without a hit: at the highest dose activity change, negative = inhibition, hits mostly inhibitors. AID 720580. Vaccinia virus Venus reporter expression, fluorescence. 330,000 compounds, 0.46% hits; calls by dose curve; tested in A549 cells; note: potency is the fitted concentration of half-maximal effect; % is set by controls: 0 for no effect and ±100 for the full control effect; nearly all actives have a fitted effect of over 30% in size
LASV entry inh: blocks Lassa virus binding to or entry into cells; Lassa virus pseudotype entry inhibition, cell reporter; AID 540256; 300,000 compounds, 1.2% hits; Potency, µM (series often up to 37.9 µM), inactives show top-dose activity change, negative = inhibition, hits mostly inhibitors; calls by dose curve; tested in HEK293 cells; note: potency is the fitted concentration of half-maximal effect; % is set by controls: 0 for no effect and ±100 for the full control effect; nearly all actives have a fitted effect of over 50% in size
G2M arrest HeLa: inducers of G2/M cell cycle arrest in HeLa cells | shares compounds with Marburg entry inh | HeLa cell cycle G2/M arrest, Hoechst DNA content imaging | Potency, µM, hits mostly inhibitors | 25 compounds, 60% hits
WI-38 tox: counter-screen for perinucleolar compartment inhibitors: WI-38 cytotoxicity. 120 tested, under 10 active. shares compounds with Marburg entry inh. WI-38 normal lung fibroblasts, ATPLite luminescence ATP viability, 24 h. Potency, µM (series often up to 46.1 µM), for the others: at the highest dose activity change, negative = cytotoxicity, actives largely listed as inhibitors
PNC inh conf: confirmation of perinucleolar compartment assembly inhibitors | 120 compounds, 50% hits | Potency, µM (doses to about 46.1 µM), inactives show top-dose activity, negative = PNC inhibition, usual class: inhibitors | PC3M PTB-GFP, PNC prevalence imaging, 16 h | shares compounds with Marburg entry inh
PC3M casp3-7: PC3M caspase 3/7 activation by PNC inhibitor hits. shares compounds with Marburg entry inh. PC3M-GFP caspase 3/7 activation, luminescence, 24 h. activity change, positive = activation, % at 46.1 µM. 120 tested, under 10 active. AID 2731
Active calls of the source: *; i = inactive; ? = inconclusive; nt = no result shown; [ ] = dose if it differs, or a comment. Unless noted, calls come from the whole dose curve; as a rule, active = well fitted curve in the direction sought with a large enough effect; inconclusive = small, poorly fitted or top-dose-only effect, or another doubt; inactive = no such curve, though single readings can be large; an effect the other way counts as inactive or inconclusive.

SMILES	Marburg entry inh	VACV mCherry inh	FMDV inh	Vaccinia Venus	LASV entry inh	WI-38 tox	PNC inh conf	PC3M casp3-7	others
CC(=O)O[C@H]1C(=O)[C@@]2(C)C([C@H](OC(=O)c3ccccc3)[C@]3(O)C[C@H](OC(=O)[C@H](O)[C@@H](NC(=O)c4ccccc4)c4ccccc4)C(C)=C1C3(C)C)[C@]1(OC(C)=O)CO[C@@H]1C[C@@H]2O (some centres not stated)	0.25µM*	-14%[20.9 µM]	-16%[39.8 µM]	-21%[20.9 µM]	?	nt	nt	nt	G2M arrest HeLa=0.013*
C=C(C)[C@H]1Cc2c(ccc3c2O[C@@H]2COc4cc(OC)c(OC)cc4[C@@H]2C3=O)O1	0.58µM*	nt	nt	nt	2.3µM*	nt	nt	nt	G2M arrest HeLa=0.63*
O=C(Cc1ccccc1)NC1CC(=O)N(c2ccc3c(c2)OCCO3)C1 (configuration not stated)	nt	-2%	11%	-3%	5%[46.1 µM]	nt	nt	nt
Cc1ccc(NC(=S)NCCc2ccc(S(N)(=O)=O)cc2)cc1C	-14%	-9%	-21%	-9%	-1%	-5%	32%	-4
COc1ccc(Cc2nnc(N/N=C/c3ccc(Br)cc3)[nH]c2=O)cc1OC	nt	-10%[7.34 µM]	1%	-6%[7.34 µM]	nt	nt	nt	nt
COc1ccc(CN2CCC(C(=O)NCCc3ccc(OC)c(OC)c3)CC2)c(OC)c1	?	nt	-20%	1%	-1%	-27%	?	-8
Cc1sc2nc(C3CC3)nc(SCC(=O)N3c4ccccc4CC3C)c2c1C (configuration not stated)	4.1µM*	nt	-3%	nt	1.8µM*	-1%	7.1µM*	-1
COc1ccc(Cc2n[nH]c(=S)n2-c2cc(C)ccc2C)cc1OC	nt	31%	?	-4%	nt	nt	nt	nt
CC1CCCCN1S(=O)(=O)c1cc2c3c(c1)CC(=O)N3CCC2 (configuration not stated)	nt	-6%	-9%	-6%	6%[46.1 µM]	nt	nt	nt
C#CCOCCOCCOCCNc1nc(N2CCN(C(=O)[C@H](CO)n3cc([C@@H](N)C(C)C)nn3)CC2)nc(N2CCN(C(=O)[C@H](CO)n3cc([C@@H](N)C(C)C)nn3)CC2)n1	nt	-6%	-1%	11%	nt	nt	nt	nt
Cc1ccc(NC2=C(N3CCCCC3)C(=O)c3ccccc3C2=O)cc1	?	i	nt	-14%	?	nt	nt	nt
COc1ccc(Cc2nnc(N/N=C/c3ccc(O)cc3)[nH]c2=O)cc1OC	?	1.1µM*	-25%	?	?	?	?	-2
COc1ccccc1NC1=C(N2CCCCC2)C(=O)c2ccccc2C1=O	?	?	10µM*	10µM*	?	-21%	11µM*	?
CN1CCN(CCCN2c3ccccc3Sc3ccc(S(=O)(=O)N(C)C)cc32)CC1	nt	?	?	-28%	nt	nt	nt	nt
CC(=O)c1c(C)cc(C)c(CSc2nc(C)cc(=O)[nH]2)c1C	?	-30%	nt	-4%	-14%	0%	?	-4
CC(C)CCNC(=O)Nc1cc(C(=O)NCc2cccc(F)c2)ccc1N1CCCC1	nt	?	15%	-30%	?	nt	nt	nt
Cc1cnc(NC(=O)COc2cccc3c2OC(C)(C)C3)s1	?	7.9µM*	-11%	1%	0.71µM*	-4%	7.9µM*	-3
COC(=O)N/N=C/c1cn(CCOc2ccccc2OC)c2ccccc12	nt	nt	-21%	nt	nt	nt	nt	nt
O=C(O)c1ccc(-c2nc(-c3ccccc3)c(-c3ccccc3)[nH]2)cc1	14%	i	-9%	-7%	?	nt	nt	nt
C/C(N)=C(/C#N)C(=O)COC(=O)c1cc(C)n(-c2ccc(F)cc2)c1C	2µM*	?	27%	27%	?	-4%	13µM*	-9
O=c1c2ccccc2nnn1CSc1ccc2ccccc2n1	13%	-16%	2%	-6%	-1%	19%	?	-8
O=C(NCc1ccccc1)c1cc(C2CCCCN2C(=O)c2ccc3c(c2)CCO3)on1 (configuration not stated)	nt	1%	-9%	-6%	nt	nt	nt	nt
CN(c1ccccc1)c1ncnc2c1cnn2C	nt	-4%	-17%	-7%	-8%[46.1 µM]	nt	nt	nt
C/C(=N/OCO/N=C(/C)c1ccc(F)cc1)c1ccc(F)cc1	?	-19%	-4%	-3%	3.2µM*	20%	22µM*	1
Cc1cc(C)cc(NC(=S)NCCc2ccc(S(N)(=O)=O)cc2)c1	7%[46.1 µM]	i	-19%	-6%	-10%	nt	nt	nt
SMILES	Marburg entry inh	VACV mCherry inh	FMDV inh	Vaccinia Venus	LASV entry inh	WI-38 tox	PNC inh conf	PC3M casp3-7	others
COc1ccc(CCNC(=O)C2CC2)cc1OC	-2%	i	nt	-12%	1%	nt	nt	nt
OC[C@@H]1CN(CCN2CCOCC2)C[C@H](n2cnc3c(NC4CCCC4)ncnc32)O1	nt	31%	-20%	1%	nt	nt	nt	nt
CNC(=S)N/N=C/c1cn(CCOc2ccccc2OC)c2ccccc12	?	4.5µM*	0%	7.1µM*	-28%	-2%	?	2
CN(C)CCCN1c2ccccc2Sc2ccc(Cl)cc21	5.6µM*	?	?	?	23µM*	nt	nt	nt	G2M arrest HeLa=?
CN(C)c1ccc(N=Nc2ccccc2C(=O)OCC(=O)NC2CCCC2)cc1	?	-5%	1%	-13%	?	?	?	-13
O=C(Nc1cccc(S(=O)(=O)N2CCCCCC2)c1)c1ccc2c(c1)OCO2	?	-24%	-2%	?	?	-14%	-30%	-8
O=C(CC1Sc2ccccc2NC1=O)NNc1ccc(F)cc1 (configuration not stated)	-38%	-16%	14%	-22%	2%	nt	nt	nt
Oc1ccc(-c2nc(-c3ccc(F)cc3)c(-c3ccncc3)[nH]2)cc1	5µM*	-6%	?	-12%	?	nt	nt	nt	G2M arrest HeLa=?
CN(C)c1ccc(N=Nc2ccccc2C(=O)OCC(=O)NCC2CCCCC2)cc1	?	-10%	-12%	-29%	-12%	nt	nt	nt
Cc1cc[n+](C2=C([O-])c3ccccc3C(=O)/C2=N\S(=O)(=O)c2cccs2)cc1C	?	-14%	-24%	-17%	?	-24%	?	?
O=C(Nc1cccc(S(=O)(=O)N2CCCC2)c1)c1ccc2c(c1)OCO2	0%	-10%	-7%	-9%	-9%	nt	nt	nt
CC1(C)Cc2cccc(OCC(=O)Nc3ccccc3F)c2O1	nt	nt	-7%	nt	nt	nt	nt	nt
CCOC(=O)c1ccccc1NC(=O)CSc1cc(C)[nH]c(=O)n1	nt	-5%	-6%	0%	5%[46.1 µM]	nt	nt	nt
C/C(=N/OCO/N=C(\C)c1ccc(F)cc1F)c1ccc(F)cc1F	10%	i	-18%	-13%	22%	nt	nt	nt
